Reference: PubChem BioAssay (Tox21)
“And” between values parts separate entries of the source, which are not always exact repeats. Identical values can stand only once. More than one record can exist for a structure, and the calls need not agree. The source made the active and inactive calls. Unless noted, the call rests on the fitted dose curve; in most records, active means well fitted curve in the direction sought with a large enough effect in the repeat runs; inconclusive means weak or mixed curves; inactive means no such curve, though single readings can be large; an effect the other way counts as inactive or inconclusive.

What was measured:
[1] = qHTS assay to identify small molecule antagonists of the thyroid receptor (TR) signaling pathway - cell viability counter screen (AID 743064); further: potency means the concentration at half of the fitted maximal effect; nearly all actives have a fitted effect of over 50% in size
Procedure, shortened: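 Viability of T3-stimulated (1 nM final) GH3.TRE-Luc cells is measured by CellTiter-Fluor fluorescence after 23.5 h compound exposure at 37 °C plus 30 min reagent incubation.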

[2] = qHTS assay to identify small molecule antagonists of the thyroid receptor (TR) signaling pathway (AID 743065); further: potency means the concentration at half of the fitted maximal effect; nearly all actives have a fitted effect of over 55% in size
Procedure, shortened: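 GH3.TRE-Luc rat pituitary cells (two TREs driving luciferase) were dosed with compound, then stimulated with 1 nM T3 (final) for 23.5 h at 37 C. ONE-Glo luminescence was the read-out, with CellTiter-Fluor fluorescence as the cytotoxicity counter-screen.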

[3] = qHTS assay to identify small molecule antagonists of the estrogen receptor alpha (ER-alpha) signaling pathway - cell viability counter screen (AID 743074; calls by dose curve;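 further: HEK293 cells carrying ER-alpha-UAS-bla reporter stimulated with 17beta-estradiol; nearly all actives have a fitted effect of over 45% in size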; further: potency means the concentration at half of the fitted maximal effect)
Aromatase (Homo sapiens) = Aromatase (Homo sapiens) (UniProt P11511); assay: qHTS assay to identify aromatase inhibitors (AID 743083); further: nearly all actives have a fitted effect of over 55% in size; further: potency means the concentration at half of the fitted maximal effect
[4] = qHTS assay to identify aromatase inhibitors - cell viability counter screen (AID 743084);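 further: cells stimulated with testosterone during compound exposure; nearly all actives have a fitted effect of over 55% in size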; further: potency means the concentration at half of the fitted maximal effect
[5] = qHTS assay to identify small molecule that activate the aryl hydrocarbon receptor (AhR) signaling pathway - cell viability counter screen (AID 743086); further: nearly all actives have a fitted effect of over 45% in size; further: potency means the concentration at half of the fitted maximal effect
Procedure, shortened: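 HepG2-AhR-luc (HG2L7.5c1) cells, 4000/well, treated 24 h at 37 C with compound; viability measured as CellTiter-Fluor fluorescence after 30 min in the same wells as the luciferase read.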

[6] = qHTS assay to identify small molecule antagonists of the peroxisome proliferator-activated receptor gamma (PPARg) signaling pathway - cell viability counter screen (AID 743194); further: nearly all actives have a fitted effect of over 55% in size; further: potency means the concentration at half of the fitted maximal effect
Procedure, shortened: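 Cytotoxicity counter screen in PPARg-bla HEK293H cells, same wells as reporter assay. Compounds plus 50 nM rosiglitazone (final) for 17 h at 37 C, then viability read by CellTiter-Glo luminescence.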

[7] = qHTS assay for small molecule agonists of the antioxidant response element (ARE) signaling pathway - cell viability counter screen (AID 743203; calls by dose curve; further: nearly all actives have a fitted effect of over 55% in size; further: potency means the concentration at half of the fitted maximal effect)
Procedure, shortened: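 Luminescence read-out (CellTiter-Glo, 30 min at room temperature) measured cell viability in the same wells as the ARE beta-lactamase reporter. HepG2 ARE-bla cells were treated with compounds for 16 hrs at 37C/5% CO2.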

[8] = qHTS assay to identify small molecule antagonists of the estrogen receptor alpha (ER-alpha) signaling pathway using the BG1 cell line - cell viability counter screen (AID 743081);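 further: compound given together with 17beta-estradiol as the ER stimulus; nearly all actives have a fitted effect of over 45% in size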
[9] = target: Aryl hydrocarbon receptor (Homo sapiens) (UniProt P35869); assay: qHTS assay to identify small molecule that activate the aryl hydrocarbon receptor (AhR) signaling pathway (AID 743085); further: nearly all actives have a fitted effect of over 15% in size; further: potency means the concentration at half of the fitted maximal effect;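 on activation: HG2L7.5c1 human HepG2 liver cells with stably integrated DRE-driven firefly reporter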
Procedure, shortened: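 A multiplexed format paired cell viability (CellTiter-Fluor fluorescence) with AhR-dependent luciferase output (ONE-Glo luminescence) in the same wells of HepG2 DRE-luc cells after 24 h compound exposure at 37C.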

[10] = qHTS assay for small molecule activators of the heat shock response signaling pathway - cell viability counter screen (AID 743209); further: nearly all actives have a fitted effect of over 50% in size; further: potency means the concentration at half of the fitted maximal effect
Procedure, shortened: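 HSE-bla HeLa; 1500 cells/well; overnight 37 C, 5% CO2; compound 5 h 37 C; LiveBLAzer B/G substrate 2.5 h RT; CellTiter-Glo 30 min RT; luminescence.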

[11] = target: Estrogen receptor (Homo sapiens) (UniProt P03372); assay: qHTS assay to identify small molecule antagonists of the estrogen receptor alpha (ER-alpha) signaling pathway (AID 743069; active means well fitted curve in the direction sought with a large enough effect in the signal ratio in the repeat runs, not every such curve was filed as active; inconclusive means weak or mixed curves, or effect the other way; inactive means no such curve, though single readings can be large or run the other way; the % refers to the signal ratio; further: potency means the concentration at half of the fitted maximal effect)
Procedure, shortened: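 Beta-lactamase FRET fluorescence is read after 2 hr at room temperature with LiveBLAzer B/G substrate. Before that, ER-alpha-bla HEK293 cells sit 4 hr after plating, then receive compound plus 17beta-estradiol and incubate 18 hr at 37C.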

[12] = target: Estrogen receptor (Homo sapiens) (UniProt P03372); assay: qHTS assay to identify small molecule agonists of the estrogen receptor alpha (ER-alpha) signaling pathway (AID 743075; calls by dose curve;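 further: HEK293 GripTite cells with ER-alpha and UAS-driven beta-lactamase reporter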; further: potency means the concentration at half of the fitted maximal effect)
[13] = target: Estrogen receptor (Homo sapiens) (UniProt P03372); assay: qHTS assay to identify small molecule agonists of the estrogen receptor alpha (ER-alpha) signaling pathway using the BG1 cell line (AID 743079); conditions: BG1Luc4E2 cells, ERE-luciferase agonist, 22 h; activation: at 70.3 µM (top of the series); further: nearly all actives have a fitted effect of over 20% in size
[14] = qHTS assay to identify small molecule antagonists of the estrogen receptor alpha (ER-alpha) signaling pathway using the BG1 cell line (AID 743080; calls by dose curve;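 further: BG1 cells stimulated with 17beta-estradiol alongside compound; nearly all actives have a fitted effect of over 25% in size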; further: potency means the concentration at half of the fitted maximal effect); conditions: BG1Luc4E2 ERE-luciferase antagonist mode, luminescence; activity change, negative = inhibition: at 70.3 µM (top of the series)
Procedure, shortened: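 BG1-Luc-4E2 cells (endogenous full-length ER-alpha, 4xERE luciferase) hormone-starved 5 days in charcoal-stripped FBS, plated 4,000/well for 24 h, then compound plus 17beta-estradiol for 21.5 h at 37 C; ONE-Glo luminescence read.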

[15] = qHTS assay for small molecule activators of the heat shock response signaling pathway (AID 743210; active means well fitted activation curve with a large enough effect in the signal ratio in the repeat runs, with a control signal flat, not every such curve was filed as active; inconclusive means weak or mixed curves; the % refers to the signal ratio;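 further: HeLa cells with beta-lactamase reporter driven by heat shock elements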)
Procedure, shortened: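 Beta-lactamase reporter read-out: FRET substrate fluorescence after 2.5 h at RT, following 5 h compound treatment at 37 C of HeLa cells carrying HSE-driven bla reporter; quantitative HTS format.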

[16] = system: thyroid hormone receptor (rat, GH3 cells); assay: qHTS assay to identify small molecule agonists of the thyroid receptor (TR) signaling pathway (AID 743066; calls by dose curve)
[17] = qHTS assay for small molecule agonists of the antioxidant response element (ARE) signaling pathway (AID 743202; active means well fitted activation curve with a large enough effect in the signal ratio in the repeat runs, not every such curve was filed as active; inconclusive means weak or mixed curves, or effect the other way; inactive means no such curve, though single readings can be large or run the other way; the % refers to the signal ratio; further: potency means the concentration at half of the fitted maximal effect)
Procedure, shortened: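 HepG2 ARE-bla reporter line, 2,000 cells/well; 5 h preincubation 37 C/5% CO2; compound (DMSO) 16 h 37 C; B/G FRET substrate 2 h RT; fluorescence intensity.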

[18] = target: Peroxisome proliferator-activated receptor gamma (Homo sapiens) (UniProt P37231); assay: qHTS assay to identify small molecule antagonists of the peroxisome proliferator-activated receptor gamma (PPARg) signaling pathway (AID 743191; calls by dose curve; further: nearly all actives have a fitted effect of over 30% in size)
Procedure, shortened: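 GeneBLAzer PPARg UAS-bla HEK293H cells, 5 h post-plating, exposed to compounds 17 h at 37C. LiveBLAzer B/G FRET substrate added for 1 h at room temperature; beta-lactamase reporter read by fluorescence intensity.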

Sequence of Aryl hydrocarbon receptor (Homo sapiens) (P35869 whole entry, looked up): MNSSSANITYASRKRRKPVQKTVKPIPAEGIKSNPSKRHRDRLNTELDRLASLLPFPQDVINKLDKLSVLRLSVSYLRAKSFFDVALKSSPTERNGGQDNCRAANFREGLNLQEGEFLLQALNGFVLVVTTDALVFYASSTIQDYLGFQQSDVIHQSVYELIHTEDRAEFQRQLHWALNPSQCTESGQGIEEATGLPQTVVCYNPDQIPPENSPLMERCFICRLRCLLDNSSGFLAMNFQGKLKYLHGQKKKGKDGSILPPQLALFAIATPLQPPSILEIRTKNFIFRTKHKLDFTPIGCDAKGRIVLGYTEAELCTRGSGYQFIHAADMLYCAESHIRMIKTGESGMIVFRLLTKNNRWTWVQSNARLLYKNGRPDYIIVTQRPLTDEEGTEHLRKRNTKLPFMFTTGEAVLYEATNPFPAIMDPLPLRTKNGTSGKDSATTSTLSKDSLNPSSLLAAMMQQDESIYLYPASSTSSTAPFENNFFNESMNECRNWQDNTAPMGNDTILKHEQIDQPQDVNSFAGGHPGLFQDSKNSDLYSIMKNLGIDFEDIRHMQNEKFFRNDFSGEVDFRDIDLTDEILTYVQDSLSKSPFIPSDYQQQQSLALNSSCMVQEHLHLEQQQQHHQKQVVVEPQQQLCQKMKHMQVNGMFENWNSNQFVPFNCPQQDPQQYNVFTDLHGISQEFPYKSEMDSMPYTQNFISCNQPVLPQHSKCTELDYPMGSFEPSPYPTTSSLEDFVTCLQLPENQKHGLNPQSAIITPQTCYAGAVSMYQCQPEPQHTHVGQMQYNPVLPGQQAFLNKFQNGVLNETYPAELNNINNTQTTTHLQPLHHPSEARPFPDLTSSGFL
Sequence of Estrogen receptor (Homo sapiens) (P03372 whole entry, looked up): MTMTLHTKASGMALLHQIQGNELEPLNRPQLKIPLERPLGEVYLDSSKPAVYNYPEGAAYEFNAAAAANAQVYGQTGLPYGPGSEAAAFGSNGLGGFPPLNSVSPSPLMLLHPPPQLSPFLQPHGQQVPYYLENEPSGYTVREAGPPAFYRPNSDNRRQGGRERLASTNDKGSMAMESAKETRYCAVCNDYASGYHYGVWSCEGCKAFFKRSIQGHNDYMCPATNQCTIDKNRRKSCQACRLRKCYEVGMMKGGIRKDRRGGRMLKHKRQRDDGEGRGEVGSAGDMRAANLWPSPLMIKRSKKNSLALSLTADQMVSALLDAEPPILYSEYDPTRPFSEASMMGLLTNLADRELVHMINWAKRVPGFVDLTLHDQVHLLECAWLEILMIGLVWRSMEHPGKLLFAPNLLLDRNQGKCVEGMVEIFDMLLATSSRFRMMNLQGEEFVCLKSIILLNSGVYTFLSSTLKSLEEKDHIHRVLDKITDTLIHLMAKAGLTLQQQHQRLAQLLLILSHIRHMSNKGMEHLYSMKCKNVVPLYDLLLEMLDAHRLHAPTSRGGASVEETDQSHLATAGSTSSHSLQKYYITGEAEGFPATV
Sequence of Aromatase (Homo sapiens) (P11511 whole entry, looked up): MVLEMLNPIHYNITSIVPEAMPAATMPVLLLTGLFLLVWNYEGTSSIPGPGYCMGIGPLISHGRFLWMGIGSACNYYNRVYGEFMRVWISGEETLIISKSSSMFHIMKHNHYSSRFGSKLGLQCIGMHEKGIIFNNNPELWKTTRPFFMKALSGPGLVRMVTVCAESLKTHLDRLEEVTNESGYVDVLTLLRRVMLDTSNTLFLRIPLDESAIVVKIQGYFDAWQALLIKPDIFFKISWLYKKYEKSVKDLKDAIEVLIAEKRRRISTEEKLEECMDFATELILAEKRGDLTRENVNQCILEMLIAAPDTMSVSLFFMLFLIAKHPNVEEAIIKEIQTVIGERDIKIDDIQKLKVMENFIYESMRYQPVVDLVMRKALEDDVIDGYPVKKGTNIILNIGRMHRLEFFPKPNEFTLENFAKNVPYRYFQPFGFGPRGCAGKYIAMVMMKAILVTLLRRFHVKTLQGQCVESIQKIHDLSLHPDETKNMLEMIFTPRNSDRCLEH
Sequence of Peroxisome proliferator-activated receptor gamma (Homo sapiens) (P37231 whole entry, looked up): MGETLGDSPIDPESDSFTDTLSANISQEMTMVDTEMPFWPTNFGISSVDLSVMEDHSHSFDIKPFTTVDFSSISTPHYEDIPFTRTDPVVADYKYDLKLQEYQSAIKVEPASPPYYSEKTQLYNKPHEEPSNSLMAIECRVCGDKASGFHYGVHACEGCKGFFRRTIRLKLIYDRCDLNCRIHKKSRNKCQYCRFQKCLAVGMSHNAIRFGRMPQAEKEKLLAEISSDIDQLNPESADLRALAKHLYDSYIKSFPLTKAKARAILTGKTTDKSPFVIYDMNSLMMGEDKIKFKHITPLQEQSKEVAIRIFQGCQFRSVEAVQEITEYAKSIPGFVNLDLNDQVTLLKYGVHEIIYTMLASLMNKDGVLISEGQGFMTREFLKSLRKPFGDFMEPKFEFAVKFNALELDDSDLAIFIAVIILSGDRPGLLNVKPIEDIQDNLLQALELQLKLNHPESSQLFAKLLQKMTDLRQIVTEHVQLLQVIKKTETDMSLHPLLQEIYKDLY

SMILES | Potency [1] | Potency [2] | Potency [3] | Potency (Aromatase (Homo sapiens)) | Potency [4] | Potency [5] | Potency [6] | Potency [7] | Potency [8] | Potency [9] | Potency [10] | Potency [11] | Potency [12] | Potency [13] | Potency [14] | Potency [15] | Potency [16] | Potency [17] | Potency [18]
CCCOc1sc(C(=O)N2CCC(c3cc(CN)ccc3F)CC2)c(C)c1Br | 6.28 µM (active) | 7.91 µM (active) | 44.9 µM (active) | 25 µM (active) | 44.5 µM (active) | 56 µM (active) | 17.9 µM (active) | 17.7 µM (active) |  |  |  |  |  |  |  |  |  |  | 
CC(C)(C)c1cc(/C=C2\SC(=N)NC2=O)cc(C(C)(C)C)c1O | 21.7 µM (active) | 13.7 µM (active) | 54.9 µM (active) |  |  |  | 43.6 µM (active) | 24.3 µM (active) | inactive | inactive | 43.6 µM (active) |  |  |  |  |  |  |  | 
COc1cccc(CCc2ccccc2OCC(CN(C)C)OC(=O)CCC(=O)O)c1 (centres undefined) | 23.7 µM (active) | 13.3 µM (active) | inactive | inactive | inactive |  |  | inactive | inactive |  | inactive | inactive | inactive | inactive | inactive | inactive |  |  | 
CCC(C)c1cc([N+](=O)[O-])cc([N+](=O)[O-])c1OC(=O)OC(C)C (centres undefined) | 48.6 µM (active) | 21.7 µM (active) |  | 61.1 µM (active) | 54.5 µM (active) | 43.3 µM (active) | 49 µM (active) | 24.3 µM (active) |  | inactive | 21.9 µM (active) |  |  |  |  |  | inactive |  | 
O=C1C=CC(=O)N1c1ccccc1 | 4.86 µM (active) | 4.86 µM (active) |  | 10.9 µM (active) | 9.69 µM (active) | 61.1 µM (active) | 13.8 µM (active) | 12.2 µM (active) |  | inactive | 21.9 µM (active) |  |  |  |  |  | inactive |  | 
COc1cc(C(=O)NS(=O)(=O)c2ccccc2C)ccc1Cc1cn(C)c2ccc(NC(=O)OC3CCCC3)cc12 | 29.8 µM (active) | 26.6 µM (active) |  | inactive | inactive | inactive |  | inactive | inactive | 26.6 µM (active) |  |  | inactive | inactive | inactive | inactive |  | 29.8 µM (active) | 
Cc1cc2c(C(C)C)c(O)c(O)c(C=O)c2c(O)c1-c1c(C)cc2c(C(C)C)c(O)c(O)c(C=O)c2c1O | 9.44 µM (active) | 9.44 µM (active) | 21.3 µM (active) | 21.1 µM (active) | 26.6 µM (active) |  | 8.41 µM (active) | 8.41 µM (active) |  | inactive | 13.3 µM (active) | 9.52 µM [inconclusive] (active) | inactive |  |  |  |  |  | 
C=C(c1ccc(C(=O)O)cc1)c1cc2c(cc1C)C(C)(C)CCC2(C)C | 11.9 µM (active) and 13.7 µM (active) | 9.44 µM (active) and 9.69 µM (active) |  | inactive and 61.1 µM (active) | inactive | inactive | 19.5 µM (active) | 13.7 µM (active) | inactive | inactive |  | 17.4 µM [fluorescent] (active) |  | inactive | 3.76 µM (active) |  |  |  | 
O=C1NC2CCCCN2C12CCN(CCCN1c3ccccc3CCc3ccc(Cl)cc31)CC2 (centres undefined) | 6.68 µM (active) | 8.41 µM (active) | inactive | 23.7 µM (active) |  | 23.7 µM (active) | 26.6 µM (active) | 29.8 µM (active) |  | 13.3 µM (active) | 29.8 µM (active) |  | inactive |  |  |  |  |  | 
CC(=O)OC(OC(C)=O)c1ccc([N+](=O)[O-])o1 | 13.9 µM (active) | 13.9 µM (active) |  | 17.5 µM (active) | 13.9 µM (active) |  | 49.8 µM (active) | 62.2 µM (active) |  | inactive | 19.8 µM (active) |  |  |  |  |  | inactive | 15.6 µM (active) | 
CCOC(=O)C1=C(C)NC(C)=C(C(=O)OCC)C1c1ccccc1/C=C/C(=O)OC(C)(C)C | 13.3 µM (active) | 10.6 µM (active) | inactive |  | inactive | inactive | inactive |  | inactive |  |  |  | 6.74 µM [fluorescent] (active) |  | 33.5 µM (active) |  |  |  | 
CN(C)CCCN1c2ccccc2Sc2ccc(C(F)(F)F)cc21 | 9.44 µM (active) | 10.6 µM (active) |  | inactive | inactive | 23.7 µM (active) |  | 29.8 µM (active) | inactive | inactive |  |  | inactive |  | inactive | inactive |  |  | 
CC(C(O)c1ccccc1)N(C)CCOC(c1ccccc1)c1ccccc1 (centres undefined) | 11.9 µM (active) | 16.8 µM (active) |  | 29.8 µM (active) |  | inactive | inactive |  |  | inactive |  | inactive | inactive |  | inactive | inactive |  |  | inactive
NC1(c2ccc(-c3nc4ccn5c(=O)[nH]nc5c4cc3-c3ccccc3)cc2)CCC1 | 13.3 µM (active) | 13.3 µM (active) |  | inactive |  |  | 4.22 µM (active) |  | inactive |  | inactive |  | 21.3 µM [activator] (active) | inactive |  | inactive |  |  | 
CCCCCCCC/C=C\CCCCCCCC(=O)NCc1ccc(O)c(OC)c1 | 6.68 µM (active) | 6.68 µM (active) | inactive | inactive | inactive | inactive | inactive |  | inactive | inactive |  |  |  |  |  |  |  |  | 
